Where “and” joins values, the source holds several entries; their conditions need not be identical. Equal values may be shown once. Screen size: about 5,500 compounds; about 2,000 (36%) were called active. About 18% were inconclusive and are not listed. No stated cut-off is given here; in the data, active means normalized growth mostly below about 0.91 (no sharp cut-off); inconclusive means no clear call, values can overlap the other calls; inactive means mostly above about 0.92. This is one part of the list.
Test: chemical genetic growth profiling, strain panel (AID 1159580);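 further: tested at 20 µM; growth read once vehicle control cultures reached saturation at 30 °C; 1 = growth at the plate median or of vehicle wells; lower values mean less growth of the strain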
Details: S. cerevisiae deletion strains, growth OD

Measured: normalized growth

CC(=O)O[C@]1(C(C)=O)CCC2C3C[C@H](C)C4=CC(=O)CC[C@]4(C)C3CC[C@@]21C (stereo partly drawn)
active: locus YDR137W, strain rgp1, hits give low values 0.839 | locus YDR392W, strain spt3, hits give low values 0.635 | locus YHR142W, strain chs7, hits give low values 0.841
inactive: locus YAL021C, strain ccr4, hits give low values 1 | locus YAL026C, strain drs2, hits give low values 0.992 | locus YAL030W, strain snc1, hits give low values 0.968 | locus YBL061C, strain skt5, hits give low values 0.964 | locus YBR009C, strain hhf1, hits give low values 0.955 | locus YBR021W, strain FUR4, hits give low values 0.993 | locus YBR023C, strain chs3, hits give low values 0.924 | locus YBR171W, strain sec66, hits give low values 0.95 | locus YBR229C, strain ROT2, hits give low values 0.993 | locus YBR231C, strain swc5, hits give low values 0.971 | locus YBR279W, strain paf1, hits give low values 0.97 | locus YCL011C, strain gbp2, hits give low values 0.931 | locus YCL016C, strain dcc1, hits give low values 0.916 | locus YCL029C, strain bik1, hits give low values 0.957 | locus YCL061C, strain MRC1, hits give low values 0.965 | locus YCL069W, strain vba3, hits give low values 0.958 | locus YCR088W, strain abp1, hits give low values 0.961 | locus YDL005C, strain med2, hits give low values 0.959 | locus YDL035C, strain GPR1, hits give low values 1.01 | locus YDL040C, strain nat1, hits give low values 0.971 | locus YDL074C, strain BRE1, hits give low values 0.983 | locus YDL101C, strain DUN1, hits give low values 0.993 | locus YDL185W, strain tfp1, hits give low values 0.956 | locus YDL192W, strain arf1, hits give low values 0.966 | locus YDR001C, strain nth1, hits give low values 0.97 | locus YDR069C, strain doa4, hits give low values 0.992 | locus YDR101C, strain arx1, hits give low values 0.999 | locus YDR150W, strain NUM1, hits give low values 0.99 | locus YDR159W, strain sac3, hits give low values 0.971 | locus YDR162C, strain NBP2, hits give low values 0.993 | locus YDR195W, strain ref2 1.07 | locus YDR297W, strain sur2, hits give low values 0.971 | locus YDR318W, strain mcm21, hits give low values 0.961 | locus YDR334W, strain swr1, hits give low values 0.96 | locus YDR335W, strain msn5, hits give low values 0.971 | locus YDR388W, hits give low values 0.989 | locus YDR502C, strain sam2, hits give low values 0.954 | locus YEL003W, strain gim4, hits give low values 0.987 | locus YEL037C, strain rad23, hits give low values 0.962 | locus YEL061C, strain CIN8 (second series), hits give low values 0.97 | locus YEL061C, strain CIN8, hits give low values 0.991 | locus YER015W, strain faa2, hits give low values 0.969 | locus YER016W, strain bim1, hits give low values 0.975 | locus YER110C, hits give low values 0.96 | locus YER111C, strain swi4, hits give low values 0.96 | locus YER155C, strain BEM2 (second series), hits give low values 0.976 | locus YER155C, strain BEM2, hits give low values 0.98 | locus YER167W, strain BCK2, hits give low values 0.977 | locus YFR010W, strain ubp6, hits give low values 0.981 | locus YGL078C, strain dbp3, hits give low values 0.982 | locus YGL086W, strain mad1, hits give low values 0.995 | locus YGL167C, strain pmr1, hits give low values 0.948 | locus YGL173C, strain kem1, hits give low values 0.969 | locus YGL227W, strain vid30, hits give low values 0.969 | locus YGL240W, strain doc1, hits give low values 0.98 | locus YGL248W, strain PDE1, hits give low values 0.992 | locus YGL253W, strain hxk2, hits give low values 0.91 | locus YGR135W, strain pre9, hits give low values 0.912 | locus YGR252W, strain gcn5, hits give low values 0.926 | locus YHR013C, strain ard1, hits give low values 0.968 | locus YHR027C, strain rpn1, hits give low values 0.984 | locus YHR030C, strain SLT2, hits give low values 0.997 and 0.999 | locus YHR079C, strain IRE1 (second series), hits give low values 0.979 | locus YHR079C, strain IRE1, hits give low values 0.98 | locus YHR094C, strain hxt1, hits give low values 0.991 | locus YHR129C, strain ARP1, hits give low values 0.993 | locus YHR200W, strain rpn10, hits give low values 0.982 | locus YIL066C, strain RNR3, hits give low values 0.991 | locus YIL073C, strain SPO22, hits give low values 0.932 | locus YIL125W, strain kgd1, hits give low values 0.996 | locus YIR030C, strain dcg1, hits give low values 0.962 | locus YJL092W, strain hpr5, hits give low values 0.964 | locus YJL095W, strain BCK1 (second series), hits give low values 0.953 | locus YJL095W, strain BCK1, hits give low values 0.961 and 1 | locus YJL115W, strain asf1, hits give low values 0.969 | locus YJL129C, strain trk1, hits give low values 0.902 | locus YJL134W, strain LCB3, hits give low values 0.993 | locus YJL154C, strain vps35, hits give low values 0.964 | locus YJL164C, strain tpk1, hits give low values 0.97 | locus YJL166W, strain qcr8, hits give low values 0.926 | locus YJL168C, strain set2, hits give low values 0.985 | locus YJL187C, strain SWE1 (second series), hits give low values 0.985 | locus YJL187C, strain SWE1, hits give low values 0.976 | locus YJR043C, strain POL32, hits give low values 1.03 | locus YJR066W, strain TOR1, hits give low values 0.958

— PubChem BioAssay AID1159580 (chemical genetic matrix, 2015)
